BJeLR lethal – MLPCN primary cell-based screen for lethality selective to Ras in HRASV12 cells; inhibition, % (no concentration beside the values); hit rate 0.17% among 300,000; AID 1554, 2009; BJeLR (HRASV12) viability, CellTiter-Glo ATP luminescence, 48 h; in the data active = inhibition above about 50%; inconclusive = no clear call, values can overlap the other calls
RecA splice inh – Mtb RecA intein splicing inhibitors, primary screen, biochemical, fluorescence, HTS; inhibition, % (no concentration beside the values); AID 2221, 2009; hit rate 0.75% among 290,000; cell-free RecA intein splicing; in the data active = inhibition above about 30%; inconclusive = no clear call, values can overlap the other calls;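 note: 0% = vehicle wells and 100% = reference inhibitor control wells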
PrP 5UTR inh – inhibition of PrP 5' UTR reporter expression | inhibition, % (no concentration beside the values) | hit rate 0.35% among 340,000 | cell-based PrP 5' UTR mRNA reporter, plate reader | AID 488862, 2010; in the data active = inhibition above about 52%; note: 0 = median of the neutral control wells
SSB-PriA inh – inhibitors of Klebsiella pneumoniae PriA binding to SSB C-terminal tail, primary screen, biochemical, AlphaScreen | PriA–SSB C-terminal tail interaction (Klebsiella pneumoniae) | AlphaScreen SSBct-PriA binding, biotinylated peptide | inhibition, % at 33 µM | hit rate 0.6% among 430,000; in the data active = inhibition mostly above about 37%, no sharp cut-off; inactive = mostly below about 20%;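 note: plate controls were negative control peptide for no effect and reference peptide for full effect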
PrPC TRFRET – inhibitors of human cell surface prion protein PrPC, primary screen, cell-based, TR-FRET; Major prion protein (Homo sapiens), P04156; TR-FRET read-out; inhibition, % at 13.8 µM; hit rate 0.43% among 370,000; AID 720596, 2013; in the data active = inhibition above about 24%; note: 0% = median of the test wells and 100% = reference compound wells
PfHsp40 yeast – rescue of yeast from PfHsp40 toxicity, primary screen, S. cerevisiae, ATP luminescence | S. cerevisiae expressing PfHsp40, growth rescue | growth rescue, % at 12.5 µM | hit rate 0.68% among 340,000 | AID 504582, 2011; in the data active = growth rescue above about 28%, passing the limit was not always enough; inconclusive = no clear call, values can overlap the other calls;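 note: yeast W303a lacking pdr1 and pdr3 grown in galactose medium; growth measured after three days at 30 °C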
PrP UTR cherry – prion 5' UTR mRNA inhibition, cherry-pick retest; shares compounds with PrP 5UTR inh; cell-based prion protein 5' UTR reporter, plate reader; inhibition, % at 2.5 µM; hit rate 48% among 1,100; AID 504592, 2011; in the data active = inhibition above about 54%; inconclusive = no clear call, values can overlap the other calls
Starred values were filed as active, the others as inactive; i = inactive; u = inconclusive; x = no result shown. This is a sample that favours compounds with a hit; in the whole collection about 1.9% have one here.

SMILES | BJeLR lethal | RecA splice inh | PrP 5UTR inh | SSB-PriA inh | PrPC TRFRET | PfHsp40 yeast | PrP UTR cherry
O=C(O)c1ccnc(Br)c1 | x | x | x | -6 | x | x | x
Cn1nnnc1SCC(=O)N1CCN(S(=O)(=O)c2ccccc2)CC1 | -1 | -1 | 71* | -9 | -8 | 0 | -22
O=C(Nc1cccnc1)OC1CCCCC1 | 2 | -2 | 75* | -7 | 3 | 1 | -36
CCOCC(=O)N(Cc1cc(C2CC2)n(C)n1)Cc1ccco1 | x | x | x | -2 | x | x | x
Cc1ccccc1OCCNc1cc(N2CCCCC2)ccc1[N+](=O)[O-] | 15 | 13 | -21 | -11 | 8 | 1 | x
CN1CCN(c2ccc(NC(=O)N3CCc4ccccc43)cc2)CC1 | -6 | -1 | 64* | 4 | 0 | -2 | u
COC(=O)c1oc2ccc(Br)cc2c1NC(=O)CCCN1C(=O)c2ccccc2C1=O | -6 | 1 | 57* | -5 | 6 | 1 | -12
COc1cccc(C2C(C#N)=C(N)Oc3c2oc(CO)cc3=O)c1 (stereo unspecified) | -1 | -2 | -7 | 1 | -12 | 0 | x
C[C@](O)(CNC(=O)Cc1ccsc1)c1ccc(-c2ccccc2)cc1 | x | x | x | -4 | x | x | x
O=C(CSc1cccc2cccnc12)Nc1ccc2ccccc2c1 | x | x | x | 33 | x | x | x
CC(O)(CNC(=O)N1CCNC1=O)c1ccco1 (stereo unspecified) | x | x | x | -2 | x | x | x
CC(=NNC(=O)Cc1ccc(F)cc1)c1ccc(F)cc1 | x | x | x | -2 | x | x | x
CCSC(=O)N=Nc1ccc(O)cc1 | x | x | 56* | -15 | -11 | 0 | 1
O=C(CC(O)CCc1ccccc1)c1ccc(O)cc1 (stereo unspecified) | x | x | 79* | 2 | 11 | -2 | -16
Cc1cccc(C)c1OCc1n[nH]c(=S)o1 | -4 | 0 | 73* | -2 | 1 | 0 | -25
COc1cc2c(c(OC)c1O)-c1ccc(OC)c(=O)cc1C(NC(=O)C(F)(F)F)CC2 (stereo unspecified) | x | x | 54* | -14 | -11 | -1 | 90*
NC(=O)CSc1cn(Cc2ccccc2Cl)c2ccccc12 | x | x | x | -8 | x | x | x
COc1cc(C(=S)N2CCN(C(=S)c3ccc(N(C)C)cc3)CC2)cc(OC)c1OC | x | x | x | -13 | x | x | x
COc1cc(C=NNc2ccccc2)ccc1OC(=O)c1cccs1 | x | x | x | 5 | x | x | x
Cc1ccccc1CSc1nnc([C@@H]2CCCN2)o1 | 0 | -2 | 74* | -16 | 0 | 0 | 4
Cc1cc(C)nc(Sc2ncnc(N)c2[N+](=O)[O-])n1 | 4 | 5 | 56* | 1 | 3 | -2 | -1
COc1ccc(OC)c(-c2cc(C(=O)N3CCC4(CC3)OC(=O)c3ccccc34)n(C)n2)c1 | x | x | x | -7 | x | x | x
O=C(c1ccc2c(c1)OCO2)N1CCN(Cc2nc(C3CC3)cs2)CC1 | x | x | x | -13 | x | x | x
C(=N\Nc1nc2ccccc2[nH]1)/c1ccccn1 | 54* | 15 | 52* | x | 10 | -1 | u
O=C(NCC1CN(c2ccc(F)cc2)C(=O)O1)c1ccc(C(F)(F)F)cc1 (stereo unspecified) | x | x | x | 7 | x | x | x
SMILES | BJeLR lethal | RecA splice inh | PrP 5UTR inh | SSB-PriA inh | PrPC TRFRET | PfHsp40 yeast | PrP UTR cherry
O=C(Nc1nnc(-c2ccccc2)o1)NC1CCCCC1 | 2 | 0 | 78* | 1 | 3 | 0 | -23
O=C(NCc1ccc2c(c1)OCO2)C1CCCN(S(=O)(=O)c2cccc3cccnc23)C1 (stereo unspecified) | 0 | 1 | 78* | -13 | 9 | 1 | u
Cc1cc(C(=O)N2CC=C(c3ccccc3)CC2)c2ccccc2n1 | 47 | 2 | 52* | 12 | 19 | 0 | 74*
COc1ccc(NC(=O)C(=O)NCC(C)(O)CCSC)c(OC)c1 (stereo unspecified) | x | x | x | -1 | x | x | x
Cc1nnc(CNC(=O)c2cc3n(n2)CCCO3)o1 | x | x | x | -5 | x | x | x
O=C(Nc1ccccc1F)c1cc(C2CCN(C(=O)c3ccno3)CC2)[nH]n1 | x | x | x | 0 | x | x | x
COC1=C(C)C(=O)C2=C(C1=O)C(CO)N1C(C#N)C3CC4C(C1C2N1CCOC41)N3C (stereo unspecified) | x | x | 76* | -14 | -7 | -1 | 92*
COC(=O)c1ccc(NC(=O)CSc2nnc([C@H]3CC(=O)N(c4ccc(C)cc4)C3)o2)cc1 | x | x | x | -5 | x | x | x
COCCn1c(C)cc(C2=NNC(=Nc3ccc(Cl)cc3Cl)SC2)c1C | -10 | 5 | -20 | 6 | -2 | 0 | x
Cc1ccc(S(=O)(=O)N2CCc3ccc(NC(=O)c4cccc(Cl)c4)cc3C2)cc1 | x | x | x | 10 | x | x | x
O=C1c2ccccc2C(=O)C1c1ccnc2ccccc12 | 25 | 2 | 58* | -7 | -12 | 2 | 40
COc1ccc(C(C)=NNC(=O)c2cc(-c3cccnc3)nc3ccccc23)cc1 | x | x | x | -10 | x | x | x
Cc1sc(NC(=S)NC(=O)CCc2ccccc2)c(C(N)=O)c1C | x | x | 54* | 2 | 15 | -2 | 81*
CCOc1ccc(NC(=O)Nc2cccc(C(=O)O)c2)cc1 | 31 | x | 88* | -13 | 8 | -2 | 91*
C[C@H](CO)N1C[C@H](C)[C@@H](CN(C)S(C)(=O)=O)Oc2ccc(NS(=O)(=O)c3cn(C)cn3)cc2C1=O | x | x | 90* | -4 | -5 | -3 | 1
O=C(O)CCn1cc(C=C2C(=O)NC(=S)NC2=O)c(-c2ccccc2)n1 | 6 | -2 | 74* | 5 | -1 | -2 | 0
Cc1cc(NC2=CC(=O)C(=O)c3ccccc32)no1 | x | x | 77* | 7 | -10 | 4 | -2
COc1ccc(S(=O)(=O)N2c3cc(Cl)ccc3Oc3nc4ccccc4nc32)cc1 | 74* | -3 | 71* | 6 | -2 | 0 | 88*
Cc1nccn1CC1CCN(S(=O)(=O)c2ccc3c(c2)CCCC3)CC1 | x | x | x | -1 | x | x | x
CC(=O)N1N=C(c2ccco2)CC1c1cccs1 (stereo unspecified) | -6 | 1 | -27 | -7 | -3 | 2 | x
CC(=O)OC(C)(C)/C=C/C(=O)[C@](C)(O)[C@H]1[C@H](O)C[C@@]2(C)[C@@H]3CC=C4[C@H](C[C@H](O)C(=O)C4(C)C)[C@]3(C)C(=O)C[C@]12C | x | x | 79* | x | x | 1 | 88*
O=C(Nc1onc2c1CCC2)C1CCN(S(=O)(=O)c2cccs2)CC1 | x | x | x | -2 | x | x | x
CS(=O)(=O)c1ccc(C(=O)Nc2nccs2)cc1 | x | x | x | -2 | x | x | x

Assay outcomes as filed in PubChem.
